# Measured values reported in ChEMBL document CHEMBL1201862, “PubChem BioAssay data set” (2004).
# The whole screen tested about 400,000 compounds, of which about 2,100 (0.53%) were called active. Not shown: some 14% with an inconclusive outcome. No rule for the calls is given here. What follows is part of a selection rich in actives, with near analogues and random picks from the rest.
# Target: Ataxin-2 (Homo sapiens) (UniProt Q99700)
# Assay: qHTS for Inhibitors of ATXN expression.
# Assay type: functional
# Ataxin-2 (Homo sapiens), sequence (Q99700 whole entry): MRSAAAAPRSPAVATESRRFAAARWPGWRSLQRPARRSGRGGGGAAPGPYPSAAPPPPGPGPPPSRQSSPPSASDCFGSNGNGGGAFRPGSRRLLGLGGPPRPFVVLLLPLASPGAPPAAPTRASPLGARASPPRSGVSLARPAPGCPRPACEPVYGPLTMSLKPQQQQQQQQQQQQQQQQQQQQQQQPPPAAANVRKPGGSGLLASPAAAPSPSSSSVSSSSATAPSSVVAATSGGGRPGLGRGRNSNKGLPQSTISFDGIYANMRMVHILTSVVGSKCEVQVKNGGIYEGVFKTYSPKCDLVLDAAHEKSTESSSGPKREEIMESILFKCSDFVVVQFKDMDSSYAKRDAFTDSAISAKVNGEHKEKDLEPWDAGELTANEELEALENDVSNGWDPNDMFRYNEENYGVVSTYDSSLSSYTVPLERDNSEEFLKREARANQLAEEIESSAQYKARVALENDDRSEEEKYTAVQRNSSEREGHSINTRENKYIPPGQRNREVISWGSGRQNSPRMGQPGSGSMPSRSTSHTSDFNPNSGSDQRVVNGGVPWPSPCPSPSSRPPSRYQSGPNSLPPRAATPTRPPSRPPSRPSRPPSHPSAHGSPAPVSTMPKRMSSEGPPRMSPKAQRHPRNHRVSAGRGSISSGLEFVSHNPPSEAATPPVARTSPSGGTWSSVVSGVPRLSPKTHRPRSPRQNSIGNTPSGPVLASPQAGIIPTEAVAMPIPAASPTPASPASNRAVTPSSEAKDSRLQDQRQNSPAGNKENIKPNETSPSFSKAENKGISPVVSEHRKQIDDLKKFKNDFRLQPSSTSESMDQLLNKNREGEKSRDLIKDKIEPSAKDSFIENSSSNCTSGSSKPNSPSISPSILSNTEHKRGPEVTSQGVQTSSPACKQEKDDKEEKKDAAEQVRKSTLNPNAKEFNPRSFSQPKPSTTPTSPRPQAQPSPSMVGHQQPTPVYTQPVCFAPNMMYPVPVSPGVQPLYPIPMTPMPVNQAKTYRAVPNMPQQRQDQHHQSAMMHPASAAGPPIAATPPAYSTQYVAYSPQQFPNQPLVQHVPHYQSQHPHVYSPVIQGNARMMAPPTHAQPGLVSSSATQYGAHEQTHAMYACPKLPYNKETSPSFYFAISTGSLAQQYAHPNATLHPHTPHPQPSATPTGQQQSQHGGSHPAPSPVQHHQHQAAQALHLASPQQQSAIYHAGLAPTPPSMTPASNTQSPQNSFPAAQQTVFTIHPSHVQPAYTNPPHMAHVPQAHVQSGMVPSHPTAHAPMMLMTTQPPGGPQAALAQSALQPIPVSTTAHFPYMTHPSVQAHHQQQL
row,SMILES,Potency
1,COc1ccc(-c2cc3ccc(O)c(CN4CCOCC4)c3oc2=O)cc1OC,inactive
2,COC(=O)c1sc2ccccc2c1NC(=O)c1ccc(S(=O)(=O)N2CCCC(C)C2)cc1 (stereo unspecified),inactive
3,Nc1ccc(Cn2ccc3c4c(N)nc(N)nc4ccc32)cc1,29.9 µM (active)
4,COc1ccc(NC(=O)CSc2c3c(nc4ccccc24)CCCC3)c(OC)c1,39.8 µM (active)
5,Cc1c(C(=O)c2cccc([N+](=O)[O-])c2)c2ccccn2c1CCC#N,inactive
6,CC(=O)c1c(C)[nH]c(C(=O)Nc2ccc(N3CCCCCC3)cc2)c1C,inactive
7,N#Cc1c(-c2ccccc2Cl)c2c([nH]c1=O)-c1ccccc1OC2,inactive
8,COc1c(Br)cc(/C=N/n2c(S)nnc2-c2ccccc2)c(O)c1Br,inactive
9,COc1c(C)cc(S(=O)(=O)N2CCOCC2)c(C)c1C,inactive
10,Nc1ccc(C(=O)N/N=C\c2ccc(OC(=O)c3ccccc3Cl)cc2)cc1,inactive
11,Cc1c(N(C(=O)Cc2cccs2)C2(C(=O)NC3CCCC3)CCCCC2)c(=O)n(-c2ccccc2)n1C,inactive
12,CCOC(=O)c1c(CSc2ccc(CC)cc2)oc2ccc(O)c(CN(C)C)c12,22.4 µM (active)
13,O=C(NCCc1ccccc1)C(=O)NCC1OCCN1S(=O)(=O)c1ccc(Br)cc1 (stereo unspecified),inactive
14,CC(=O)N1CCc2ccc(S(=O)(=O)N3CCc4ccccc43)cc21,inactive
15,CCn1c(SCC(=O)Nc2cccc(C)c2)nc2nc3c(cc2c1=O)COC(C)(C)C3,inactive
16,CNC(=O)c1c(NC(=O)c2ccc(S(=O)(=O)N3CCCC(C)C3)cc2)sc2c1CCC2 (stereo unspecified),inactive
17,O=C(CNC(=O)C1CCCCC1)OCn1nnc2ccccc2c1=O,inactive
18,CN(C)c1ccc(-c2[nH]nc(O)c2NC(=O)c2ccccn2)cc1,25.1 µM (active)
19,Cc1ccccc1NCC(=O)Nc1cc(S(=O)(=O)N2CCCCC2)ccc1C,inactive
20,CC1Cc2ccccc2N1CC(=O)NC(=O)NC1CCCCC1 (stereo unspecified),inactive
21,N=c1c(C(=O)NCC2CCCO2)cc2c(=O)n3ccccc3nc2n1Cc1cccnc1 (stereo unspecified),inactive
22,CN(C(=O)c1ccc(NC(=O)c2ccco2)cc1)c1ccccc1,7.08 µM (active)

row,SMILES,Potency
1,C/C(=N\NC(=O)CN1CCN(c2ccc(F)cc2)CC1)c1ccco1,inactive
2,O=C1OC(c2ccccc2)(c2cc(Br)ccc2O)c2ccccc21 (stereo unspecified),35.5 µM (active)
3,CCCC(=O)OCCNc1cc(Sc2nccn2C)c2nonc2c1[N+](=O)[O-],39.8 µM (active)
4,Cc1nc(-c2ccc([N+](=O)[O-])cc2)c(-c2ccccc2)o1,inactive
5,COc1c2c(c3c(c1OC)c(=O)c1ccccc1n3C)OCO2,inactive
6,O=C1Nc2c(Br)cc(Br)c3cccc1c23,inactive
7,COc1ccc(OC)c(/C=C/C(=O)N(C)CC(=O)Nc2cc(C)ccc2C)c1,inactive
8,CNS(=O)(=O)c1ccc2c3c(cccc13)C(=O)N2,inactive
9,COc1cccc(N/C(SC)=C(/C#N)C(=O)NCc2cccs2)c1,inactive
10,NC(COCc1ccccc1)c1csc(NC(=O)Nc2cccc(Cl)c2)n1 (stereo unspecified),25.1 µM (active)
11,O=C(CSc1nnnn1C1CCCCC1)N1CCN(C(=O)c2ccco2)CC1,inactive
12,O=C(C#Cc1ccccc1)c1cccc([N+](=O)[O-])c1,17.8 µM (active)
13,CCN1C(=O)/C(=C/C2=Cc3ccccc3OC2C)SC1=S (stereo unspecified),inactive
14,CC1=CC(=C(C#N)c2nc3ccccc3s2)C=C(C)N1c1ccc(F)cc1F,inactive
15,CC(C)(C)OC(=O)NCC(=O)Oc1cc2oc(=O)cc(-c3ccccc3)c2cc1Cl,inactive
16,N#Cc1cc2c(=O)n3ccccc3nc2n(-c2ccc(Cl)cc2)c1=O,inactive
17,Cc1cc(=O)oc2cc(OC(=O)c3cncc(Br)c3)ccc12,inactive
18,O=S(=O)(NCc1csc(-c2cccs2)n1)c1cccc(C(F)(F)F)c1,inactive
19,O=S(=O)(O)c1cccc(N=Nc2c(O)ccc3ccccc23)c1,39.8 µM (active)
20,C#CCOc1c(Cl)cc(C2C3=C(CCCC3=O)N(CC(=O)O)C3=C2C(=O)CCC3)cc1OC,inactive
21,CCC1S/C(=N/N=C/c2ccco2)N(Cc2ccccc2)C1=O (stereo unspecified),inactive
22,CN(C)S(=O)(=O)c1cccc(NC(=O)Cn2cc(C(F)(F)F)cc(Cl)c2=O)c1,inactive

row,SMILES,Potency
1,COc1ccc(/C=C/CN2CCN(CC(C)C)C(CCO)C2)cc1 (stereo unspecified),inactive
2,COc1ccccc1Cc1c(C2CCCCC2)nc2ccc(Br)cn12,17.8 µM (active)
3,O=C(Nc1ccccc1)N1CCN(C2c3ccccc3-c3ccccc32)CC1,inactive
4,Cc1cc(C)c2nc(NCCCNC(S)=NCCCN(C)C)c(C#N)cc2c1,inactive
5,Clc1ccc(/C=C/c2ncc3ccccn23)cc1,inactive
6,CC(C)NC(=O)Cn1cc(C(=O)C2CC2)c2ccccc21,inactive
7,Cc1snc(SCC(=O)c2ccc(F)cc2)c1C#N,inactive
8,Clc1cccc(CSc2ccc(-c3ccco3)nn2)c1,inactive
9,COc1cc(OC)c(OC)cc1CN1CCc2nc(Nc3ccc4c(c3)OCCO4)ncc2C1,inactive
10,CCOc1ccccc1NC(=O)c1cc(SC)ccc1Cl,inactive
11,O=C(c1ccc(Cl)cc1)n1cnc2ccccc21,inactive
12,Oc1ccc(Br)cc1C1Nc2ccccc2S1 (stereo unspecified),inactive
13,CC(C)c1ccc(NC(=O)Nc2nc(C(C)N)cs2)cc1 (stereo unspecified),35.5 µM (active)
14,O=C(O)c1ccc(N/N=C/c2ccc(-c3ccc(Cl)cc3Cl)o2)cc1,inactive
15,CS(=O)(=O)c1ncc(Cl)c(C(=O)N(Cc2ccc(Cl)cc2)Cc2ccco2)n1,6.31 µM (active)
16,Cc1ccc(C2=CC(c3ccccc3)n3ncnc3N2)cc1 (stereo unspecified),inactive
17,CCOC(=O)c1ccc(-c2ccc(/C=C(\C#N)C(=O)NCC3CCCO3)o2)cc1 (stereo unspecified),inactive
18,COCCNc1cc(C)nc2cc(-c3ccc(C)cc3)nn12,inactive
19,Cc1ccc(CNS(=O)(=O)c2ccc3c(c2)CCN3C(=O)CCCC(=O)O)cc1,inactive
20,Oc1c(Cl)cc(Cl)cc1/C=N/c1nc(-c2ccc(Cl)cc2)cs1,inactive
21,CCOc1ccc(C(=O)c2oc3ccccc3c2NC(=O)c2cc(-c3ccccc3)on2)cc1,inactive
22,CCCCNC(=O)c1cc2c(=O)n3cccc(C)c3nc2n(Cc2ccccc2)c1=N,inactive

row,SMILES,Potency
1,NC(Cc1ccc(F)cc1)c1csc(Nc2ccc(C(F)(F)F)cn2)n1 (stereo unspecified),35.5 µM (active)
2,COCCCn1c(C)nnc1SCc1ccc(C(C)(C)C)cc1,inactive
3,CCC(=O)c1cc2c(C)cc(=O)oc2c(C)c1OC(=O)C(C)C,inactive
4,CCCCOc1ccc(C(=O)CCN2CCOCC2)cc1,23.8 µM (active)
5,CC(C)(C)c1ccc(C(=O)O/N=C(\N)Cc2cccs2)cc1,31.6 µM (active)
6,Cc1ccc(C(=O)C(C(=O)/C=C/c2ccccc2)=C2SCCCS2)cc1,25.1 µM (active)
7,Cc1c2ccccc2nc2c(F)c(N(C)C)c(F)c(F)c12,inactive
8,O=C(Nc1ccccc1Cl)C1C(c2ccccc2)C1(Cl)Cl (stereo unspecified),inactive
9,CCOCCCn1c(=N)c(C(=O)NCc2ccccc2)cc2c(=O)n3ccccc3nc21,inactive
10,COc1cc(/C=C(\C#N)c2nc3ccccc3[nH]2)ccc1OCc1ccccc1F,inactive
11,CC(C)(C)CC(C)(C)NC1=Nc2cc(Cl)c(Cl)cc2NC12C[C@H]1CCC(=O)N3CC[C@@H](C2)[C@@H]13 (stereo partly specified),31.6 µM (active)
12,COc1ccc(C(=O)/C(C#N)=N/Nc2ccc([N+](=O)[O-])cc2)cc1,10 µM (active)
13,Cc1cccc(C)c1NC(=O)NC1(C(=O)N2CCCCC2)CCCCC1,inactive
14,COC(=O)c1ccc(N2C(c3cc(OC)cc(OC)c3)=Cc3ccc(-c4cccnc4)cc3C2CC(=O)C2CC2)cc1 (stereo unspecified),inactive
15,Cc1ccc(NC(=O)c2[nH]cnc2C(=O)NCCCCCNC(=O)OC(C)(C)C)cc1,39.8 µM (active)
16,COc1cccc(/C=C/c2nc(C#N)c(N3CCCCCC3)o2)c1,inactive
17,C=CCSc1nc2ccccc2n2cnnc12,39.8 µM (active)
18,Fc1ccc(-n2c(S)nnc2-c2ccc3ccccc3n2)cc1Cl,inactive
19,COc1ccc(S(=O)(=O)N(C)C[C@H]2Oc3c(NC(=O)Nc4ccc(C(F)(F)F)cc4)cccc3C(=O)N([C@H](C)CO)C[C@@H]2C)cc1,22.4 µM (active)
20,COc1ccc(C(C)NCCC(c2ccc(OC(C)C)cc2)c2ccccc2OC)cc1 (stereo unspecified),39.8 µM (active)
21,CCN(CC)c1ccc2c(C)c(CO)c(=O)oc2c1,inactive
22,COc1ccc(CN(CCC(c2ccccc2)c2ccc(OC(C)C)cc2)C(=O)CCl)cc1OC (stereo unspecified),6.31 µM (active)

row,SMILES,Potency
1,COc1cccc(CN(C)C(=O)c2cc(S(=O)(=O)N3CCCC3)ccc2C)c1OC,inactive
2,CC(=O)Nc1ccc2nc3ccccc3nc2c1,inactive
3,CCCCn1c(N)c(N(CCC(C)C)C(=O)c2ccc(-c3ccc([N+](=O)[O-])cc3)o2)c(=O)[nH]c1=O,20 µM (active)
4,CNc1cncc(-c2ccc(S(C)(=O)=O)cc2)n1,inactive
5,OCCCNCc1ccc(-c2ccccc2)cc1,inactive
6,CCCCCn1c(N)c(C#N)c2nc3ccccc3nc21,inactive
7,COc1cc(NC(=O)c2sc3ncn(CC(=O)N4CCC(C)CC4)c(=O)c3c2C)cc(OC)c1OC,inactive
8,Cc1cc(NC(=O)COC(=O)c2cccc(O)c2)no1,inactive
9,N=c1c(C(=O)NCC2CCCO2)cc2c(=O)n3ccccc3nc2n1C1CCCC1 (stereo unspecified),inactive
10,CC(C)C(Cl)=NOC(=O)Nc1ccc(S(N)(=O)=O)cc1,21.2 µM (active)
11,COc1ccc(/C=C2\CCc3c2nc2ccccc2c3C(=O)O)cc1OC,inactive
12,N#CCC(=O)N/N=C/c1cc(-c2ccccc2)n(-c2ccc(Cl)cc2)c1-c1ccccc1,inactive
13,CC(=O)NS(=O)(=O)c1ccc(N2C(=O)CC(Sc3nccc(C)n3)C2=O)cc1 (stereo unspecified),inactive
14,C=Cc1ncc(OC)c2c1[nH]c1ccccc12,11.9 µM (active)
15,COc1cccc(-c2ccc3c(N)c(C(=O)Nc4cc(C(F)(F)F)ccc4OC)sc3n2)c1,inactive
16,O=C(/C=C/Nc1ccccc1Oc1ccccc1)c1ccco1,inactive
17,Cc1nn(Cc2ccccc2Cl)c(C)c1C(=O)N(C)CC(=O)Nc1cccc(F)c1,inactive
18,Cc1cccc(CC(=O)N2CCC(N3CCC(C(=O)N4CCOCC4)CC3)CC2)c1,inactive
